Bioassay records from PubChem.
This is a sample that favours compounds with a hit; in the whole collection about 2.6% have one here.
NOD2-RIPK2 inh – blocks binding of human NOD2 to RIPK2. O43353. CHO BLA complementation NOD2-RIPK2, CCF4 ratio. inhibition, % at 4.98 µM. actives 0.38% (n = 360,000). AID 624267; in the data active = inhibition above about 21%;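 note: 0% = vehicle only and 100% = reference blocker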
Target sequence (O43353 whole entry, looked up): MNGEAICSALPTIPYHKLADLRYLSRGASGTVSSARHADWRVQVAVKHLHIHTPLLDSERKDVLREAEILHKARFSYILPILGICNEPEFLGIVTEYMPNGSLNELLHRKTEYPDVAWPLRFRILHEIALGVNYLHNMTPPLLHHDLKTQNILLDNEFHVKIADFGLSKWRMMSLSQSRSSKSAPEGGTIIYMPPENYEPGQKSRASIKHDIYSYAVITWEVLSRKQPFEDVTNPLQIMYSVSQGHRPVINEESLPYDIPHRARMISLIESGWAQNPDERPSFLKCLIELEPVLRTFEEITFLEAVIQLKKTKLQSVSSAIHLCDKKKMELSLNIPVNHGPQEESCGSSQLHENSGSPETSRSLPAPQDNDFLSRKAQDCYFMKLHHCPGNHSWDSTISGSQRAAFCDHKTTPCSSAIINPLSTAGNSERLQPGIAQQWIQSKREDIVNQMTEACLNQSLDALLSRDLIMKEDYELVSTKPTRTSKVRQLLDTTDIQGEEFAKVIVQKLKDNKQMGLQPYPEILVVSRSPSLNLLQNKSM
TLR9-MyD88 inh – TLR9-MyD88 interaction inhibition | AID 504734 | actives 0.21% (n = 340,000) | CHO BLA complementation TLR9-MyD88, CCF4 FRET ratio | inhibition, % at 4.98 µM | Q9NR96+Q99836;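 active = inhibition above the mean over all tested compounds plus 3 SD, cut at about 21% in these data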;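 note: 0% = DMSO only wells and 100% = clavulanate BLA inhibitor control wells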
TLR4-MyD88 BLA – TLR4-MyD88 interaction inhibition in cells; HeLa CL3-4 TLR4/MyD88 BLA complementation, FRET ratio; inhibition, % at 8.4 µM; actives 0.18% (n = 200,000); AID 861; in the data active = inhibition above about 25%;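 note: 0% = vehicle and 100% = reference inhibitor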
Granule exo inh – lytic granule exocytosis inhibition | TALL-104 LAMP-1 surface exposure, flow cytometry; cells stimulated with thapsigargin and PMA | inhibition, % at 10 µM | actives 0.66% (n = 360,000);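 active = inhibition above about 55%, limit read from the data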
ABHD5 PLIN5 PPI – blocks binding of human ABHD5 to perilipin-5. Q00G26+Q8WTS1. Split G. princeps luciferase complementation, luminescence, 4 h. inhibition, % at 4 µM. actives 0.78% (n = 360,000). AID 602281;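 active = inhibition above the mean inhibition across every tested compound plus 3 SD, cut at about 22% in these data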;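 note: 0% = DMSO only wells and the 100% control is not disclosed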
PRMT1 inh – inhibitors of human PRMT1; recombinant PRMT1, activity-based probe fluorescence polarization; AID 652257; actives 1.3% (n = 370,000); inhibition, % at 2.79 µM;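 active = inhibition above about 21% made by adding two undisclosed values, limit read from the data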
TLR4 MyD88 cnf – confirmation of human TLR4-MyD88 binding inhibitors | AID 941 | actives 50% (n = 350) | inhibition, % at 8.4 µM | HeLa CL3-4 BLA complementation, CCF4 FRET ratio | shares compounds with TLR4-MyD88 BLA;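 active = mean inhibition across three repeat runs above about 25% carried over from the earlier screen, limit read from the data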;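 note: plate controls were DMSO only for no effect and clavulanic acid blocking BLA at full dose for full effect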
BLA inh HeLa – counter-screen for TLR4-MyD88 inhibitors: beta-lactamase reporter inhibitors; actives 63% (n = 350); shares compounds with TLR4-MyD88 BLA; HeLa BLA reporter, CCF4 FRET ratio; inhibition, % at 8.4 µM;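 active = mean inhibition over three repeats above about 26% taken from the earlier screen, limit read from the data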;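 note: HeLa cells stably expressing beta-lactamase reporter as counterscreen for TLR4-MyD88 inhibitors; 0% = DMSO and 100% = clavulanic acid full inhibition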
TLR9-MyD88 conf – confirmation of human TLR9-MyD88 binding inhibitors. inhibition, % at 4.98 µM. actives 51% (n = 680). shares compounds with TLR9-MyD88 inh. CHO TLR9/MyD88 BLA complementation, CCF4 FRET ratio. AID 540250;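 active = mean inhibition across three repeats above about 21% taken from the earlier screen, limit read from the data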;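 note: blue over green emission ratio reports constitutive TLR9 MyD88 association via BLA complementation; 0% = DMSO vehicle wells and 100% = clavulanate BLA inhibitor wells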
BLA counter-1 – non-selective beta-lactamase inhibitors in TLR9-MyD88 counter-screen; inhibition, % at 4.98 µM; actives 7% (n = 680); CHO-BLA cells, CCF4 FRET ratio, BLA reporter; shares compounds with TLR9-MyD88 inh;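 active = mean inhibition above a 50% cutoff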;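 note: counterscreen of TLR9-MyD88 hits on CMV-driven BLA in CHO-K1 cells; 0% = DMSO alone and 100% = clavulanate blocking BLA; higher means less blue over green ratio so more BLA blockade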
TLR9 CHO tox – counter-screen for TLR9-MyD88 inhibitors: cytotoxicity in CHO cells; AID 588336; actives 39% (n = 680); inhibition, % at 4.98 µM; luminescence; shares compounds with TLR9-MyD88 inh; in the data active = inhibition above about 11%
ABHD5 PLIN5 conf – confirmation of human ABHD5-PLIN5 interaction inhibitors; AID 651612; inhibition, % at 4 µM; biochemical ABHD5-PLIN5 interaction, luminescence; actives 67% (n = 2,200); shares compounds with ABHD5 PLIN5 PPI; in the data active = inhibition above about 23%;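 note: 0% = DMSO vehicle wells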
HNF4 split-luc – HNF4 split-luciferase signal hit, counter-screen | shares compounds with ABHD5 PLIN5 PPI | inhibition, % at 4 µM | AID 651674 | actives 77% (n = 2,200) | HNF4 dimerization, luminescence, biochemical;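 active = mean inhibition across replicate wells exceeding the computed hit threshold, cut at about 13% in these data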;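 note: light from luciferase halves that rejoin when HNF4 fusion proteins dimerize; 0% = DMSO only wells and the 100% control is not given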
NOD2 RIPK2 conf – confirmation of human NOD2-RIPK2 interaction inhibitors. inhibition, % at 4.98 µM. shares compounds with NOD2-RIPK2 inh. CHO cells, NOD2-RIPK2 BLA complementation, CCF4 FRET. actives 70% (n = 1,200). AID 624370;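 active = mean inhibition across replicates above a set limit taken from the earlier primary screen, cut at about 21% in these data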;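 note: 0% = DMSO-only wells and the high end = clavulanate BLA-blocked wells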
BLA counter-2 – counter-screen for NOD2-RIPK2 interaction inhibitors: BLA reporter; shares compounds with NOD2-RIPK2 inh; CHO BLA reporter, CCF4 FRET ratio, counterscreen; inhibition, % at 4.98 µM; actives 57% (n = 1,200); AID 624371;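 active = mean inhibition above the low-control mean inhibition plus three low-control SD, cut at about 11% in these data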;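 note: 0% = DMSO only wells and 100% = clavulanate high control wells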
An asterisk follows results filed as active; / = no result shown.

SMILES	NOD2-RIPK2 inh	TLR9-MyD88 inh	TLR4-MyD88 BLA	Granule exo inh	ABHD5 PLIN5 PPI	PRMT1 inh	TLR4 MyD88 cnf	BLA inh HeLa	TLR9-MyD88 conf	BLA counter-1	TLR9 CHO tox	NOD2 RIPK2 conf	BLA counter-2	others
O=C(/C=C/c1ccc(O)c(O)c1)c1ccccc1O	-12	3	/	0	10	6	/	/	/	/	/	/	/
C[C@@H]1CCCCO[C@@H](CN(C)C(=O)CCC(F)(F)F)[C@@H](C)CN([C@H](C)CO)C(=O)c2cc(NS(=O)(=O)c3cccs3)ccc2O1	/	/	/	/	/	-1	/	/	/	/	/	/	/
CN1CCCc2cc3c(C(F)(F)F)cc(=O)oc3nc21	35*	47*	39*	3	7	18	36*	66*	38*	45	7	69*	73*
C=CCC[C@@H](Cc1ccc(F)cc1)C(=O)OC[C@@H](Cc1c[nH]c2ccccc12)NC(=O)[C@@H](CC=C)CC(=O)N(CCO)Cc1ccccc1	-4	-6	/	54	3	3	/	/	/	/	/	/	/
O=C(CSc1ncccc1C(=O)O)c1ccccc1	-7	-7	13	1	-12	1	/	/	/	/	/	/	/
O=C1c2cccc3c(O)ccc(c23)C(=O)N1Cc1ccccc1	42*	26*	32*	21	-28	174*	11	34*	/	/	/	46*	56*
O=C(Nc1ccc(C(=O)N2CCC(N3CCCC3)CC2)cc1)c1ccc(Br)o1	0	4	/	-9	0	/	/	/	/	/	/	/	/
C[C@]12Cc3ccccc3C1CC1=N[C@@H](c3ccc(C(F)(F)F)cc3)O[C@@]13C[C@@H]2C(=O)N3Cc1ccncc1 (some centres not stated)	/	/	/	/	/	0	/	/	/	/	/	/	/
Oc1c(N=Nc2ccccc2)sc2ccccc12	11	12	/	1	6	7	/	/	/	/	/	/	/
COC(=O)C1=C(C)N(CC(C)C)C(=S)NC1c1ccc(-c2ccccc2)cc1 (configuration not stated)	/	/	/	/	/	-6	/	/	/	/	/	/	/
CC(=O)c1sc2nc(-c3ccc(C)cc3)c3c(c2c1N)CCCC3	36*	51*	26*	15	-7	10	32*	61*	41*	46	9	57*	68*
CS(=O)(=O)c1nc(-c2ccccc2)cc(C(F)(F)F)n1	60*	36*	31*	74*	63*	12	20	-17	35*	16	96*	/	/	ABHD5 PLIN5 conf=88*;HNF4 split-luc=104*
O=[N+]([O-])c1ccc(N/N=C/c2c[nH]c3ccccc23)cc1	36*	44*	40*	10	10	15	28*	53*	29*	24	9	46*	47*
O=C1c2cccc3c([N+](=O)[O-])ccc(c23)C(=O)N1c1ccccn1	90*	81*	92*	29	6	5	91*	114*	65*	85*	99*	93*	87*
COc1ccc(C(=O)c2sc3nc(-c4ccccc4)ccc3c2N)cc1	50*	40*	47*	4	-10	/	52*	86*	52*	53*	6	73*	79*
Cc1ccc(-c2cc(-c3ccccc3)c3c(N)c(S(C)(=O)=O)sc3n2)cc1	35*	46*	28*	0	6	18	31*	50*	/	/	/	62*	71*
COc1cc(/C=C2/C(=O)NN(c3ccc(F)cc3)C2=O)cc(Cl)c1O	4	15	/	-5	0	5	/	/	/	/	/	/	/
O=C(/C=C\c1ccco1)NC(=S)Nc1ccccc1O	-2	0	/	1	9	12	/	/	/	/	/	/	/
C/C(=N\Nc1ccc([N+](=O)[O-])cc1)c1ccc(O)cc1	29*	/	38*	0	10	4	20	44*	/	/	/	42*	48*
COc1ccc(N=Cc2c(O)c3ccccc3n2C(C)=O)cc1	-5	2	/	2	-13	2	/	/	/	/	/	/	/
Cc1ccc2nc(/C(C#N)=C\c3ccc([N+](=O)[O-])o3)[nH]c2c1	27*	24*	84*	62*	-10	3	83*	96*	57*	70*	75*	86*	70*
CCn1c(SCC(=O)NN=Cc2ccc(C(=O)O)cc2)nc2ccccc21	/	/	/	/	/	-4	/	/	/	/	/	/	/
Cc1cc(N2CCN(CC(C)(C)O)C[C@@H]2C)ccc1N1CCN(CC(C)(C)O)[C@H](C)C1	/	/	/	/	/	-5	/	/	/	/	/	/	/
CCCCNC(=O)COC(=O)c1c2c(nc3ccccc13)/C(=C/c1cccs1)CC2	52*	48*	56*	1	5	2	50*	83*	43*	46	6	67*	77*
CC(C)OC(=O)c1sc2nc(-c3ccccc3)ccc2c1N	24*	38*	49*	19	-6	10	48*	77*	42*	45	8	64*	73*
Cc1cc(C)c(S(=O)(=O)N2C[C@H]3CON(C)[C@H]3C[C@H]2c2ccc(-n3ccnc3)cc2)c(C)c1	/	/	/	/	/	-3	/	/	/	/	/	/	/
CNC(=O)NC(=O)C(C)OC(=O)c1c2c(nc3ccccc13)/C(=C/c1cccs1)CC2 (configuration not stated)	56*	51*	51*	32	5	6	55*	85*	51*	63*	11*	72*	81*
CCCNC(=O)COC(=O)c1ccccc1C(=O)c1ccc(Cl)c([N+](=O)[O-])c1	38*	17	26*	9	2	-2	24	7	/	/	/	62*	11*
Cc1ccc(C2NC(=O)c3n[nH]c(C(C)C)c32)cc1 (configuration not stated)	/	/	/	/	/	-7	/	/	/	/	/	/	/
